TGFb SMAD3 inh: blocks TGF-b signaling; HepG2 CAGA-GFP TGF-b/SMAD3 reporter, GFP fluorescence, 18 h; TGF-beta stimulated, 500 pg/mL final; Potency, µM (series often up to 46.1 µM), for inactives: at the highest dose activity, negative = inhibition, hits mostly inhibitors; actives 1.2% (n = 410,000); AID 588855; also: potency is read from the fitted curve at half-maximal effect; % is scaled to controls: 0 for no effect and ±100 for the full control effect; nearly all actives have a fitted effect of over 65% in size
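Cell-based qHTS in HEPG2 carrying a CAGA-GFP Smad reporter; compounds added before 500 pg/mL final TGF-beta, 18 h incubation at 37 degrees C, GFP fluorescence quantified per cell by imaging cytometry.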
ASM inhibitor: inhibitors of human secretory acid sphingomyelinase. placental ASM, HMU-PC fluorogenic substrate, 60 min. Potency, µM (titrated, usually from 57.5 µM), inactives show at the top dose activity change, negative = inhibition, most hits filed as inhibitors. actives 0.006% (n = 340,000). AID 504937; also: potency is read from the fitted curve at half-maximal effect
Target sequence (P17405 47-631 limits assumed): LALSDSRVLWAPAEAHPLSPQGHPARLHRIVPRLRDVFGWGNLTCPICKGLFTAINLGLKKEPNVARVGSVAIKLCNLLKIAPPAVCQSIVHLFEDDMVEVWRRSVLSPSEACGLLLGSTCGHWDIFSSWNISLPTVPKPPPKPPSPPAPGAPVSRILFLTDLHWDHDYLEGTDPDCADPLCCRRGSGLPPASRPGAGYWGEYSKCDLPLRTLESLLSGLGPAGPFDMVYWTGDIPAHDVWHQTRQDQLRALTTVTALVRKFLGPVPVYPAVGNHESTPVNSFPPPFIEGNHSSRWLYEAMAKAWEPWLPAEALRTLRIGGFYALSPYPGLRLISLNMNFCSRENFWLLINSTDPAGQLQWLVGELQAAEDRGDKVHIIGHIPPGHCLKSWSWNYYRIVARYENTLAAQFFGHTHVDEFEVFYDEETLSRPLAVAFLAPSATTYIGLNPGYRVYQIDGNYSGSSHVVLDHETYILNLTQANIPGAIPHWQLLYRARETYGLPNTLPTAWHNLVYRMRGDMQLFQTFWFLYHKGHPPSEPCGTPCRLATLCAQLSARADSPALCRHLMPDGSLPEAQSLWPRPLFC
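Steps: dispense placental human ASM, pin compound, wait 10 min at room temperature, add HMU-PC0 substrate at 9 uM final, incubate 60 min at 37 °C, add stop solution raising pH to 10, read fluorescence.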
IL1B secr inh: blocks inflammasome-driven IL-1 beta release; activity change, % at 57.5 µM; actives 4.7% (n = 360,000); THP-1 LPS/ATP IL-1B secretion, AlphaLISA, 16 h; active compounds read low; AID 743279; in the data active = activity change below about -50%; inconclusive = mostly about -30% to -49%; also: % is scaled to controls: 0 for no effect and ±100 for the full control effect
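THP-1 cells pretreated 1 hr with compounds (up to 57.5 uM final), then stimulated with LPS (250 ng/mL final) plus ATP (1.25 mM final); secreted IL-1B measured by AlphaLISA after 16 hr, decreased signal indicating inhibition.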
DT40 TDP1 CPT: DT40-hTDP1 cell growth loss with CPT | chicken DT40 Tdp1-/-;hTDP1 cells + 20 nM CPT, ATP luminescence, 48 h | Potency, µM (highest dose often 46.2 µM), for inactives: at the top dose activity change, negative = growth inhibition, actives largely listed as inhibitors | actives 12% (n = 420,000); also: potency is read from the fitted curve at half-maximal effect; % is scaled to controls: 0 for no effect and ±100 for the full control effect; nearly all actives have a fitted effect of over 55% in size
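Chicken DT40 Tdp1-/- cells complemented with human TDP1, 400 cells/well, exposed to compounds plus 20 nM camptothecin for at least 48 h at 37 C; viability read as ATP content by CellTiter-Glo luminescence.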
HepG2 tox: HepG2 cytotoxicity, counter-screen for TGF-b inhibitors; HepG2 CAGA-GFP viability, ATP luminescence, 18 h; Potency, µM (doses to about 46.1 µM), without a hit: at the top dose activity change, negative = cytotoxicity, most hits filed as cytotoxic; actives 0.76% (n = 410,000); AID 588856; also: potency is read from the fitted curve at half-maximal effect
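CellTiter-Glo luminescence gave cytotoxicity after 18 hours at 37 degrees C. The cells were HepG2 CAGA-GFP in 1% FBS DMEM, stimulated with 500 pg/mL TGF-beta after compound addition. %Activity was normalised to no-cell wells (complete cell-killing) and DMSO (no toxicity), and curves were fitted and classified.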
TDP1 cell noCPT: qHTS for Inhibitors of human tyrosyl-DNA phosphodiesterase 1 (TDP1): qHTS in cells in absence of CPT; DT40 Tdp1-/- hTDP1 cells, no CPT, ATP luminescence, 48 h; Potency, µM (titrated, usually from 46.2 µM), for the others: at the highest dose activity change, negative = growth inhibition, most hits filed as inhibitors; actives 15% (n = 420,000); AID 686978, 2013; also: potency is read from the fitted curve at half-maximal effect; % is scaled to controls: 0 for no effect and ±100 for the full control effect; nearly all actives have a fitted effect of over 55% in size
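A cellular qHTS used chicken DT40 cells lacking endogenous Tdp1 but carrying stably transfected human TDP1. Compounds were applied without camptothecin, and cell growth kinetics were judged by ATP-dependent luminescence after ≥48 hr.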
Starred values were filed as active, the others as inactive; u = inconclusive; x = no result shown; [ ] = dose if it differs, or a comment. This is a sample that favours compounds with a hit; in the whole collection about 19% have one here. Unless noted, calls follow the shape of the dose curve; as a rule, active = well fitted curve in the direction sought with a large enough effect; inconclusive = small, poorly fitted or top-dose-only effect, or another doubt; inactive = no such curve, though single readings can be large; an effect the other way counts as inactive or inconclusive.

SMILES | TGFb SMAD3 inh | ASM inhibitor | IL1B secr inh | DT40 TDP1 CPT | HepG2 tox | TDP1 cell noCPT
O=C(COC(=O)/C=C/c1cccc(C(F)(F)F)c1)NCc1cccs1 | 14% | 4% | -3 | -21% | 4% | -4%
C[C@H](O)[C@@H]1C(=O)N2CCc3ccc(-c4ccccc4)cc3[C@@H]2C[C@@H]1N(C)C(=O)Nc1cc(Cl)cc(Cl)c1 | u | -15% | u | -19% | -52% | -23%
Cc1ccc(-n2cc(-c3ccccc3)c3c(NC4CCCC4)ncnc32)cc1 | u | x | x | u | -27% | 23µM*
CC/C(=C\c1ccc(C(=O)OC)cc1)c1cc(OC)cc2oc3ccccc3c12 | -29% | x | x | u | -32% | u
CC(C)(C)OC(=O)CNC(=O)c1nc[nH]c1C(=O)NCc1ccc(CNC(=O)OC(C)(C)C)cc1 | -30% | -2% | 4 | 18µM* | -31% | 15µM*
O=C(c1cc(-c2cccs2)nc2ccccc12)N1CCN(c2ccccc2O)CC1 | u | -4% | -67* | u | -11% | u
FC(F)(F)c1nc(-c2cccs2)ncc1-c1nnnn1-c1ccc(Cl)cc1 | -10% | -13% | -27 | 4.1µM* | -28% | 2.9µM*
Cc1cccnc1-c1cccc2c1OC(CNC(=O)Cc1c(C)noc1C)C2 (configuration not stated) | x | x | x | 8%[9.04 µM] | x | -15%
CCn1nc(C(=O)Nc2ccccc2N2CCCC2)c2ccccc2c1=O | -25% | -9% | -62* | u | -5% | u
C=CCn1cc(CN2CCC(C(=O)Nc3ccc(Oc4cccnc4)cc3)CC2)c(C)n1 | -17% | 0% | 11 | -9% | 1% | -13%
Cc1ccc(C)c(CN2C(=O)c3ccccc3S(=O)(=O)c3ccc(C(=O)NCCc4ccc(Cl)cc4)cc32)c1 | x | x | x | -9% | -2% | -12%
Cc1ccc(NC(=O)C(=O)NCC(c2cccnc2)N2CCN(C)CC2)cc1C (configuration not stated) | 6% | x | x | -2% | -25% | -4%
FC(F)(F)c1ccc(-c2cccc3c2C2CC3CCN2)cc1 (configuration not stated) | 0% | 6% | -7 | u | -6% | u
Cc1ccccc1C(=O)Nc1nnc(-c2cccnc2)o1 | -19% | 1% | 18 | -1% | 6% | -3%
CCc1ccccc1NC1=NCC(=O)N1C1CCCC1 | -2% | 3% | 2 | 23µM* | -3% | u
CCN(CC)CCCNC(=O)c1nn(-c2ccc(OC)c(Cl)c2)c(=O)c2c1c1ccccc1n2C | 0% | x | x | u | -75% | 16µM*
Cc1ccc2c(c1)c1nc3ccccc3nc1n2CCN1CCOCC1 | 10% | -11% | -58* | u | -4% | 18µM*
Cn1cc(C(=O)NCCN2CCN(c3cccc(Cl)c3)CC2)c2c3ccccc3n(C)c2c1=O | -8% | 0% | 4 | 26µM* | -14% | 15µM*
COc1ccc(S(=O)(=O)Nc2ccc(C)c(S(=O)(=O)N3CCOCC3)c2)cc1[N+](=O)[O-] | 14% | x | 2 | -17% | -5% | -4%
O=C(CCc1nc2ccccc2c(=O)[nH]1)OCCOc1ccc(Cl)cc1 | -2% | -11% | -15 | -17% | 2% | -25%
Cc1c(C(=O)NCCSCc2c(F)cccc2Cl)cnn1-c1ccc(F)cc1 | u | -2% | -21 | u | -43% | 26µM*
COc1cccc(-c2csc(Nc3ccc(Oc4ccccc4)cc3)n2)c1 | u | x | -18 | u | -3% | u
O=C(CCCn1c(=S)[nH]c2ccccc2c1=O)N1CCN(c2cccc(Cl)c2)CC1 | u | -13% | 21 | 16µM* | -6% | 18µM*
CCc1c(C)nc2ncnn2c1N1CCCC(C(=O)NCc2cccs2)C1 (configuration not stated) | -2% | 5% | 36 | u | -1% | 13µM*
Cc1ccc(C(=O)Nc2nc3ccccc3c(=O)s2)cc1 | u | -3% | -94* | 18µM* | -40% | 18µM*
CCOC(=O)C1CCN(c2ncnc3c2c(-c2ccccc2)cn3-c2ccccc2)CC1 | -9% | -3% | -21 | u | -19% | 23µM*
CCOC(=O)N1CCN(C(=O)c2ccccc2N(Cc2ccccc2)S(=O)(=O)c2ccccc2)CC1 | 9% | -1% | 8 | 21µM* | 1% | 21µM*
CN1CCN(c2ccccc2NS(=O)(=O)c2ccc3c(c2)CCN3C(=O)C2CCC2)CC1 | 0% | -1% | -9 | 15µM* | -48% | u
C/C(CCc1ccc2c(c1)OCO2)=N\NC(=S)NC(C)C | u | 2% | -10 | 18µM* | -71% | 16µM*
CCOC(=O)N1CCN(Cc2nc3cc(NC(=O)c4ccco4)ccc3n2C)CC1 | -7% | 0% | 9 | -1% | -13% | -1%
